Compound activity deposited in PubChem by several laboratories.
This is one part of a sample in which hits are shown more often than they occur.
ARNT-TACC3 inh = disruptors of human ARNT/TACC3 interaction. inhibition, % at 9.99 µM. Q9Y6A5. 0.66% of 390,000 active. AlphaScreen His-ARNT PAS-B/GST-TACC3 binding, luminescence; TACC3 fragment carries E629A point mutation;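 active = mean inhibition of replicates at least 50% and at least half of replicates each reaching 50%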;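 note: 0% = complete ARNT plus TACC3 wells and 100% = ARNT alone without TACC3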
CendR NRP1 mod = alters CendR peptide binding to human NRP-1. O14786. FAM-RPARPAR peptide binding to NRP-1, fluorescence polarization. inhibition, % at 25 µM. 0.85% of 360,000 active. AID 602438;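 active = inhibition or corrected inhibition above about 18%, plus a signal ratio from 0.5 to 1.5, limit read from the data, passing the limit was not always enough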
Target sequence (O14786 whole entry, looked up): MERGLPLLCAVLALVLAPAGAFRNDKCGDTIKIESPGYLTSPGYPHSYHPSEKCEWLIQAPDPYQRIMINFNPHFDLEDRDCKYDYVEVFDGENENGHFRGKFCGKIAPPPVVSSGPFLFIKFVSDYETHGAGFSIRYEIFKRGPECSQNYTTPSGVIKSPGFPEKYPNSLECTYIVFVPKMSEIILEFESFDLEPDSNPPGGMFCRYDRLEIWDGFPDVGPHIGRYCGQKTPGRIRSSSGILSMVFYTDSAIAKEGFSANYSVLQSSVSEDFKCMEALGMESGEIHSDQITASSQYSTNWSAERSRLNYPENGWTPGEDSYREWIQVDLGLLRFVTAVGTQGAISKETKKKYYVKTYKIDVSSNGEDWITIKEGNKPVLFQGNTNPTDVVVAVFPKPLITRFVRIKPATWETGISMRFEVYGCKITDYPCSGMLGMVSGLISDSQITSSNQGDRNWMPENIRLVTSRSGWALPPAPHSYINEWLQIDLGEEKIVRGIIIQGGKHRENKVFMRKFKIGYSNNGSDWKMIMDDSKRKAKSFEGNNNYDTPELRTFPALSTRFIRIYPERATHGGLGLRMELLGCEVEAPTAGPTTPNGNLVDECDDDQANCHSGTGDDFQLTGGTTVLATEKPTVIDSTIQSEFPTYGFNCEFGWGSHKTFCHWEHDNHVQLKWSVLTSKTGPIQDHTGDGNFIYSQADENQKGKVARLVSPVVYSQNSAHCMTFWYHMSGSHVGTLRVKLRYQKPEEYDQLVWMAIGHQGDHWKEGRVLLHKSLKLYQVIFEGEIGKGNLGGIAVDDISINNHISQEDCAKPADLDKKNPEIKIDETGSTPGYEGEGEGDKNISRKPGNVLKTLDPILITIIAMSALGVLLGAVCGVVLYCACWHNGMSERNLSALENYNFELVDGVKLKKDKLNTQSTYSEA
ERp5 block = blocks human ERp5 reductase activity on insulin; inhibition, % at 9.99 µM; Q15084; ERp5 insulin aggregation, absorbance 650 nm, 90 min; 0.05% of 350,000 active;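 active = mean replicate inhibition above about 25%, with every replicate also reaching it, limit read from the data, passing the limit was not always enough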
PDI turbidity = PDI (human) enzyme inhibition | P07237 | PDI insulin aggregation turbidity, A650, 90 min | inhibition, % at 10 µM | 0.052% of 350,000 active;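 active = mean inhibition across replicates of 30% or more, whatever share of single replicates reach that level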
PglD inh = PglD (C. jejuni) enzyme inhibition; purified PglD enzyme, DTNB colorimetric CoA detection; inhibition, % at 12.5 µM; 0.098% of 360,000 active; in the data active = inhibition above about 16%, passing the limit was not always enough
ALR inh = blocks human ALR sulfhydryl oxidase activity; P55789; purified ALR, DTT oxidation, H2O2 HRP-luminol luminescence; inhibition, % (no concentration beside the values); 3.8% of 290,000 active;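 active = mean replicate inhibition above about 79%, with every replicate also reaching it, limit read from the data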
Active calls of the source: *; ? = inconclusive; / = no result shown; ! = not active in a repeat.

SMILES	ARNT-TACC3 inh	CendR NRP1 mod	ERp5 block	PDI turbidity	PglD inh	ALR inh
CCOc1ccccc1OCC(=O)Nc1nc2ccccc2[nH]1	2	4	2	1	/	-10
CC(C)Cn1cnc2c1c(=O)n(CC(=O)O)c(=O)n2Cc1ccccc1	-1	-4	0	-8	2	-3
C[C@@H]1CCCCO[C@@H](CN(C)C(=O)c2ccccc2)[C@H](C)CN([C@@H](C)CO)C(=O)c2cc(NC(=O)Nc3cccc4ccccc34)ccc2O1	-3	/	2	/	0	/
CCn1c(C)nc2cc(C(=O)NNC(=S)Nc3ccc(F)cc3)ccc21	1	-7	1	2	/	65
C[C@@H]1CN([C@H](C)CO)C(=O)c2cccc(N(C)C)c2O[C@H]1CN(C)C(=O)Nc1ccc(C(F)(F)F)cc1	/	/	1	/	-1	/
COc1ccccc1S(=O)(=O)N[C@@H]1CC[C@H](CCNC(=O)C2CCCCC2)O[C@H]1CO	12	/	-5	/	-1	/
CC(C)CCNC(=O)[C@H](CC(C)C)NC(=O)[C@H]1O[C@@H]1C(=O)O	-17	/	/	/	2	?
C=CCn1cccc(C(=O)Nc2ccc(Cl)cc2)c1=O	-4	-3	5	-4	4	-4
COc1cccc(C2c3[nH]c4ccccc4c3C[C@H]3C(=O)N(C)CC(=O)N23)c1 (some centres undefined)	5	3	-1	2	4	98*
Cc1cccnc1NC(=O)c1ccc(Br)o1	-3	1	1	-1	-2	/
COc1ccc(-c2nc(CN3CCC(c4ccccc4)CC3)c(C)o2)cc1OC	7	-20	5	-1	/	-16
CCCNC(=O)CS(=O)Cc1nc(-c2cccc(OC)c2)oc1C (centres undefined)	-2	8	1	/	0	99*
COc1ccc(-c2cc3nnc(-c4ccccc4)nc3s2)cc1	0	7	/	-2	-7	94*
COc1cc2c(c(OC)c1OC)-c1c(cc3c(c1OC)OCO3)[C@@H](OC(C)=O)[C@H](C)[C@H](C)C2	-3	27*	-1	-5	2	-10
Cc1nc(NC(=O)c2ccccc2)sc1-c1csc(Nc2ccc(Cl)cc2Cl)n1	/	/	/	/	/	87*
Cc1ccc(-c2nn(CCC(=O)O)cc2/C=C\C(=O)c2ccc(Br)cc2)cc1	-33	-41	1	-4	/	97*
COc1cc(C)c(-c2cc(C(=O)O)c(C)o2)cc1C(C)C	/	-5	/	9	-10	97*
CC(=O)Nc1ccc(NC(=O)CSc2nnnn2-c2ccc(F)cc2)cc1	-4	14	4	4	1	98*
O=C(NN1C(=O)/C(=C/c2ccc(O)cc2)SC1=S)c1ccccc1O	16	-191	-3	7	-16	99*
CCC(=O)N1C[C@H](O)COC[C@@H]2O[C@H](CC(=O)NCc3cc(F)cc(F)c3)CC[C@H]21	-4	/	1	/	0	/
Cc1ccc(NC(=O)OCCN2CCN(Cc3ccccc3)CCC2=O)cc1	1	0	8	2	9	92*
N#C/C(C(N)=O)=c1/ccc2c(c1)N1C3=C(CCCC3)CC3CCCCC31N=2 (centres undefined)	65*	/	/	/	-3	65
COc1ccc(Cl)cc1Nc1nc(-c2sc(NC(=O)c3ccccc3)nc2C)cs1	/	/	/	/	/	44
COc1cc(/C(C)=N/NC(=O)CN2CCN(S(=O)(=O)c3ccc(C)cc3)CC2)ccc1O	1	-5	-4	-4	0	98*
CCCNC(=O)N1CC2(CCN(Cc3cccc(OC)c3)CC2)c2c(n(C)c3cc(OC)ccc23)[C@@H]1CO	/	/	2	/	/	/
CC1CC(CC(=O)Nc2nc(-c3ccccc3)cs2)C(=O)O1 (centres undefined)	12	1	-2	3	-1	-4
